Six1-Eya2 blk = inhibitors of human Six1/Eya2 interaction. Q15475+O00167. AlphaScreen GST-Six1/His-Eya2 binding, biochemical; active compounds read low. activity change, % (test concentration not listed). 360,000 tested, 0.56% active. AID 651725; in the data active means activity change below about -65%; inconclusive means mostly about -30% to -63%
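GST-Six1 + His-Eya2 (5X stock: 250/500 nM); Tris pH 8.0, 300 mM NaCl, 0.05% BSA, 0.02% Tween 20; GSH donor/Ni acceptor beads; 1 h 37 °C dark; AlphaScreen readout.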
IL1B secr inh = inhibitors of inflammasome signaling (IL-1 beta secretion); activity change, % at 57.5 µM; THP-1 LPS/ATP IL-1B secretion, AlphaLISA, 16 h; active compounds read low; 360,000 tested, 4.7% active; AID 743279; in the data active means activity change below about -50%; inconclusive means mostly about -30% to -49%
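THP-1 cells pretreated 1 hr with compounds (up to 57.5 uM final), then stimulated with LPS (250 ng/mL final) plus ATP (1.25 mM final); secreted IL-1B measured by AlphaLISA after 16 hr, decreased signal indicating inhibition.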
CtBP-E1A blk = blocks the CtBP interaction with E1A. AlphaScreen GST-E1A/His-CtBP binding, 1536-well; active compounds read low. activity change, % (test concentration not listed). 340,000 tested, 0.49% active; in the data active means activity change below about -65%; inconclusive means mostly about -30% to -63%
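Homogeneous bead-based format: GST-tagged E1A captured on glutathione donor beads, His-tagged CtBP on nickel acceptor beads; compounds precede bead addition by 2 h at 37 °C.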
TDP1 inh = TDP1 (human) enzyme inhibition. Q9NUW8. Potency, µM (titrated, usually from 130 µM), without a hit: top-dose activity change, negative = inhibition, most hits filed as inhibitors. 350,000 tested, 0.28% active. recombinant TDP1, AlphaScreen DNA substrate cleavage; further: potency means the concentration at half of the fitted maximal effect; nearly all actives have a fitted effect of over 40% in size
Target sequence (Q9NUW8 whole entry, looked up): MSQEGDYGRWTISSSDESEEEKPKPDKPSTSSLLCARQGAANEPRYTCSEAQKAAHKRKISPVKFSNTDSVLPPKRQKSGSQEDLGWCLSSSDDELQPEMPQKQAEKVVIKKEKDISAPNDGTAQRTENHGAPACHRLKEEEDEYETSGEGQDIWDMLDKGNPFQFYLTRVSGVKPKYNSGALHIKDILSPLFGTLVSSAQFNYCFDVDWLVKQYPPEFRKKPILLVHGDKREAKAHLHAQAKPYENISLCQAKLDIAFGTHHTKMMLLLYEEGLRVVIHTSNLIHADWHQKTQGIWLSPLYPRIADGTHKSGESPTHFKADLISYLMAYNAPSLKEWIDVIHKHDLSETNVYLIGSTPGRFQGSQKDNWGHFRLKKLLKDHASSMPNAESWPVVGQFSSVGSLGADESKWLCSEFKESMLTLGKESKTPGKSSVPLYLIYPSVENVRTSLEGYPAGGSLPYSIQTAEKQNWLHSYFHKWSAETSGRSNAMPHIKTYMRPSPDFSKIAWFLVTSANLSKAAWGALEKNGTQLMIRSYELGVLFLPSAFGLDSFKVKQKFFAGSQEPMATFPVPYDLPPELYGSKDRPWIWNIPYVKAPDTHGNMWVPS
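E. coli-derived human Tdp1, 1 nM final. Cpd preinc 15 min RT; substrate 15 nM final, 5 min RT; AS bead mix 10 ug/ml final, 10 min RT. Signal loss = tyrosine-FITC cleavage. No-enzyme wells = max signal.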
DT40 TDP1 CPT = DT40-hTDP1 cell growth loss with CPT | Potency, µM (highest dose often 46.2 µM), for the others: at the top dose activity change, negative = growth inhibition, hits mostly inhibitors | 420,000 tested, 12% active | chicken DT40 Tdp1-/-;hTDP1 cells + 20 nM CPT, ATP luminescence, 48 h; further: potency means the concentration at half of the fitted maximal effect; nearly all actives have a fitted effect of over 55% in size
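Cell growth measured by CellTiter-Glo luminescence after a minimum 48 h, 37 C compound exposure with 20 nM CPT in Tdp1-knockout DT40 cells stably expressing hTDP1, seeded 400/well; qHTS titration format.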
DT40 TDP1 no CPT = qHTS for Inhibitors of human tyrosyl-DNA phosphodiesterase 1 (TDP1): qHTS in cells in absence of CPT; DT40 Tdp1-/- hTDP1 cells, no CPT, ATP luminescence, 48 h; Potency, µM (doses to about 46.2 µM), without a hit: at the top dose activity change, negative = growth inhibition, actives largely listed as inhibitors; 420,000 tested, 15% active; AID 686978, 2013; further: potency means the concentration at half of the fitted maximal effect; nearly all actives have a fitted effect of over 55% in size
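Stably hTDP1-transfected Tdp1-null chicken DT40 cells were treated with library compounds minus camptothecin and grown for at least 48 hr at 37 °C, after which cellular ATP was quantified by luminescence.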
* = called active by the depositor; u = inconclusive; x = no result shown; [ ] = remark or other dose. Rows were chosen to be rich in hits. Some 18% of all compounds tested hit in one or more screens of this group. Unless noted, the call rests on the fitted dose curve; in most records, active means well fitted curve in the direction sought with a large enough effect; inconclusive means small, poorly fitted or top-dose-only effect, or another doubt; inactive means no such curve, though single readings can be large; an effect the other way counts as inactive or inconclusive. On the % scale 0 is the no-effect control and ±100 the full control effect.

SMILES | Six1-Eya2 blk | IL1B secr inh | CtBP-E1A blk | TDP1 inh | DT40 TDP1 CPT | DT40 TDP1 no CPT
CC1CN(CCCCOc2ccc(Cl)c3ccccc23)CC(C)O1 (configuration not stated) | -4.0 | u | 2.6 | x | u | 10.3µM*
Cc1ccc(NC(=O)c2sc3nc(CCl)[nH]c(=O)c3c2C)c(C)c1 | 4.6 | -86.8* | 4.5 | 0.0% | 14.6µM* | 14.6µM*
CCc1cccc(NC(=O)c2sc3nc4n(c(=O)c3c2C)CCC4)c1 | -14.0 | 5.1 | u | 3.0% | u | u
O=C(CN1C(=O)NC2(CCCc3ccccc32)C1=O)N1CCc2ccccc2C1 (configuration not stated) | 4.5 | -5.1 | 7.9 | 3.1% | u | 20.6µM*
Nc1ccc(-c2ncc(-c3ccccc3)o2)cc1 | -12.0 | -59.4* | -12.0 | x | -0.6% | u
CCc1cccc(C)c1NC(=O)c1cc2ccccc2o1 | x | x | x | 3.1%[12.3 µM] | 18.4µM* | 16.4µM*
CCCCc1c(O)nc(SC2CC(=O)N(c3ccc(C(=O)OCC)cc3)C2=O)[nH]c1=O (configuration not stated) | 2.9 | -1.6 | x | x | -6.0% | u
O=C(CSc1nnc(-c2ccncc2)o1)Nc1ccccc1Cl | 2.0 | 18.9 | 3.2 | -3.3% | -7.9% | 2.8%
CCc1cccc(C)c1NC(=O)CO/N=C(\C)c1cc2ccccc2o1 | 0.9 | -2.1 | 9.8 | 1.1% | 18.4µM* | 23.1µM*
CCOC(=O)c1c(C)oc2ccc(O)c(CN3CCCCC3)c12 | -0.2 | -69.4* | 9.1 | 3.4% | u | -29.0%
CC(CCC(=O)O)C1CCC2C3C(O)C[C@@H]4CC(O)CC[C@@]4(C)C3CC(O)[C@]12C (some centres not stated) | x | x | x | 7.2% | -2.9% | -3.7%
CCn1c(CNc2ccc(C)cc2C)nnc1SCC(=O)N1CCCc2ccccc21 | -14.6 | -22.9 | -0.7 | 9.4% | 10.3µM* | u
CC(C)C[C@@H](COCc1cccc(Cl)c1)N1CCN(C(=O)c2cccc(C(F)(F)F)c2)CCC1=O | 1.0 | u | 2.0 | 7.1% | u | 16.4µM*
CSCCC(NS(=O)(=O)c1ccc2c(c1)oc(=O)n2C)C(=O)N1CCN(c2cc(C)ccc2C)CC1 (configuration not stated) | x | x | x | 3.8% | u | 23.1µM*
Clc1ccc(CSc2nc3ccncc3[nH]2)cc1 | 0.6 | 15.6 | 4.9 | 1.3% | u | u
COC(=O)C1=C(C)N(c2ccc(Cl)cc2)/C(=C/c2cccs2)C1=O | 9.8 | 0.0 | -3.4 | 0.0% | u | 13µM*
Cc1cccc2nc(C(=O)Nc3cccc(C(=O)NC4CC4)c3)cn12 | -4.6 | -17.9 | x | 2.3% | 13µM* | u
O=C1CCC(CCC(=O)N2CCCC(C(=O)c3ccc4c5c(cccc35)CC4)C2)=NN1 (configuration not stated) | -1.9 | u | -22.4 | x | u | -23.9%
COc1ccc(Cn2c(=S)[nH]c3cc(C(=O)N4CCN(c5ccccc5)CC4)ccc3c2=O)cc1 | 6.9 | 59.8 | -1.9 | 0.0% | u | u
CCN(CC(=O)Nc1ccc(NC(C)=O)cc1)C(=O)CCCOc1cccc(C)c1 | -5.3 | 14.0 | -2.0 | x | u | u
Cc1nn(-c2ccccc2)nc1C(=O)Nc1cccc(C(=O)NC2CC2)c1 | -3.2 | 8.5 | -0.2 | x | u | 14.6µM*
CC(C)CC1OCCC=CC1C (configuration not stated) | x | x | x | 10.1%[21 µM] | x | x
O=C(COC(=O)c1ccc(Cl)nc1)NC1CCCCCC1 | 2.1 | 1.9 | -13.2 | -4.8% | -5.3% | 13.6%
COc1ccc(Br)cc1CNC(C)c1ccccc1 (configuration not stated) | 3.6 | u | 1.4 | 2.6% | u | 29.1µM*
COc1ccc(/C=N/Nc2nncn2N)cc1Br | -74.9* | u | u | x | u | u
SMILES | Six1-Eya2 blk | IL1B secr inh | CtBP-E1A blk | TDP1 inh | DT40 TDP1 CPT | DT40 TDP1 no CPT
CCC(C)c1ccc(O)c(NC(=O)c2cccnc2)c1 (configuration not stated) | -0.2 | 19.9 | 2.3 | 6.0% | u | u
COC(=O)C1=C(C)N(Cc2ccccc2)C(=NCc2cccc(Cl)c2)N[C@H]1c1ccccc1 | 0.4 | u | -0.5 | 0.7% | 11.6µM* | 20.6µM*
CCOC(=O)N1C=CC(C)=C[C@@H]2[C@@H](N3C(=O)c4ccccc4C3=O)C(=O)N21 | 7.4 | 0.0 | -0.5 | 0.0% | 3.2% | 0.3%
Cc1cc(C)c(CN2CCN(Cc3ccc(C)o3)C(CCO)C2)c(-n2cccn2)c1 (configuration not stated) | 3.1 | -7.3 | -11.3 | 2.4% | u | 23.1µM*
CCCOc1cccc(C2c3c(oc4ccccc4c3=O)C(=O)N2c2nncs2)c1 (configuration not stated) | x | x | x | -1.1% | 14.6µM* | u
O=C(CNC(c1ccccc1)c1ccccc1)NCc1ccccc1Cl | 7.2 | -9.5 | 12.2 | x | u | -18.6%
CCc1ccc(C(O)c2ncc(-c3cccc(C)c3)[nH]2)cc1 (configuration not stated) | -12.3 | -12.9 | -6.9 | x | u | u
COc1cccc(Nc2nc(C(N)CC(C)C)cs2)n1 (configuration not stated) | -16.3 | u | -28.8 | x | 16.4µM* | u
Cc1cc(C)nc(N2CCCC(C(=O)Nc3ccc4nc(C)c(C)nc4c3)C2)n1 (configuration not stated) | -22.0 | -3.5 | -20.8 | 1.0% | u | 12.6µM*
COCCNc1oc(-c2ccccc2)nc1S(=O)(=O)c1ccc(Br)cc1 | x | x | x | -1.1% | u | u
O=C(NNC(=O)c1csc(-c2cccnc2)n1)c1ccccc1 | -5.2 | -11.6 | 0.6 | 8.0% | 0.3% | -16.3%
COCc1nnc(NC(=O)C2CCN(C(=O)c3ccco3)CC2)s1 | -1.3 | 7.3 | -4.0 | 13.3% | -1.1% | 8.8%
O=C1C2C3C=CC(CC3)C2C(=O)N1c1nccs1 (configuration not stated) | u | 13.3 | -15.4 | 10µM* | 0.8% | -17.9%
N#Cc1ccc(-c2ccc(OCC(O)Cn3nnc4ccccc43)cc2)cc1 (configuration not stated) | -4.5 | -59.4* | 0.2 | 5.8% | u | u
Cc1ccc(S(=O)(=O)N2CCC(C(=O)OC(C)C(=O)NC3CCCCC3C)CC2)cc1 (configuration not stated) | -0.5 | 17.0 | x | 1.3% | -12.6% | -28.3%
CC1CCN(CC(=O)Nc2sc3c(c2C#N)CCC3)CC1 | -2.2 | -17.7 | -0.2 | 4.9% | -3.7% | -12.9%
C/C(=N\NC(N)=O)c1ccc(-n2ccnc2)cc1 | -4.6 | -5.3 | 1.3 | 6.3% | -4.6% | -1.8%
O=C1Cc2ccccc2C(=O)N1 | 22.2 | 107.1 | u | x | 1.46µM* | 1.16µM*
O=C(Cc1sc(Nc2ccccc2)nc1-c1ccccc1)NCc1ccccn1 | -6.9 | -7.0 | 5.2 | 8.3% | -14.3% | u
